Assay results as given in PubChem BioAssay.
Calls of active or inactive are those of the source.

Columns and labels:
[1] = compound effects on lung adenocarcinoma cell viability – A549, calcein-AM fluorescence, 48 h, basal, profiling panel (AID 1162); conditions: higher = more signal
[2] = compound effects on differentiated 3T3-L1 adipocyte viability – cell-based, 3T3-L1 adipocytes, calcein-AM fluorescence, 48 h, basal, profiling panel (AID 1163); conditions: 3T3-L1 adipocytes viability, higher = more signal
[3] = compound effects on hepatocellular carcinoma cell viability – HepG2, calcein-AM fluorescence, 48 h, basal, profiling panel (AID 1164); conditions: higher = more signal
[4] = compound effects on multiple myeloma cell viability – MM1S, calcein-AM fluorescence, 48 h, basal, profiling panel (AID 1165); conditions: higher = more signal
[5] = calcein-AM signal in unstimulated myeloma cells – cell-based, calcein-AM fluorescence, 48 h, PK04 Diversity Set, profiling panel (AID 1166); conditions: RPMI8226 myeloma viability, higher = more signal;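 note: cells grown under basal conditions without added stimulus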
[6] = JC-1 mitochondrial signal, unstimulated HepG2 cells – cell-based, JC-1 fluorescence, 24 h, 100 nL compound, profiling panel (AID 1167); conditions: HepG2 mitochondrial potential, higher = more signal
[7] = JC-1 mitochondrial signal, unstimulated adipocytes – cell-based, JC-1 fluorescence, 3T3-L1 adipocytes, 24 h, 100 nL compound, profiling panel (AID 1168); conditions: JC-1 mitochondrial fluorescence, higher = more signal, called active from +8 up or from −8 down
[8] = JC-1 mitochondrial signal, unstimulated myeloma cells – cell-based, JC-1 fluorescence, RPMI8226, 24 h, 100 nL compound, profiling panel (AID 1169); conditions: JC-1 mitochondrial potential fluorescence, higher = more signal
[9] = JC-1 mitochondrial signal, unstimulated MM1S myeloma – cell-based, JC-1 fluorescence, 24 h, 100 nL compound, profiling panel (AID 1170); conditions: MM1S mitochondrial potential, higher = more signal
[10] = resazurin metabolic signal in A549 cells – cell-based, resazurin fluorescence, 24 h, PK04 Diversity Set, profiling panel (AID 1171); conditions: A549 viability, higher = more signal, called active from +8 up or from −8 down
Note: test concentration not given here.

SMILES	z-score [1]	z-score [2]	z-score [3]	z-score [4]	z-score [5]	z-score [6]	z-score [7]	z-score [8]	z-score [9]	z-score [10]
COc1ccc(COC(=O)NN=C2C[C@@H](O)[C@@H](O)[C@@H]3[C@@H]4C(=O)N([C@@H](C)c5ccccc5)C(=O)[C@@H]4CC[C@@H]23)cc1	-0.173	0.0685	-0.966	0.434	-1.26	-0.697	-0.132 (inactive)	-0.189	-0.369	0.0487 (inactive)
CC(C)CON=C1C[C@@H](O)[C@@H](O)[C@@H]2[C@@H]3C(=O)N(c4ccc(F)cc4F)C(=O)[C@@H]3CC[C@@H]12	-0.793	0.44	-0.464	-0.102	-0.587	1.31	-0.4 (inactive)	-0.648	-0.425	0.491 (inactive)
CCOC(=O)CCN1C(=O)[C@H]2[C@H]3[C@H](O)[C@H](O)CC(=O)[C@@H]3CC[C@H]2C1=O	-0.856	0.314	-0.0609	-0.885	0.456	-0.385	-0.368 (inactive)	-0.798	0.325	0.699 (inactive)
O=C1C=C[C@@H](O)[C@@H]2[C@@H]3C(=O)N(Cc4ccccc4)C(=O)[C@@H]3CC[C@@H]12	0.698	0.594	1.33	-0.134	-0.73	1.42	-0.125 (inactive)	-0.057	-0.05	-0.754 (inactive)
CO[C@H]1COC(=O)[C@H](CCSC)NC(=O)CC=C[C@@H](C)[C@H](OC)COC(=O)[C@@H](OCc2ccccc2)C=C[C@@H]1C	-0.843	-0.161	-1.1	-0.0051	0.241	0.247	-1.75 (inactive)	0.759	-0.491	0.886 (inactive)
O=C1[C@H]2[C@H]3[C@H](O)[C@H](O)CC(=NO[C@@H]4O[C@H](CO)[C@@H](O)[C@H](O)[C@H]4O)[C@H]3CC[C@H]2C(=O)N1c1ccc(F)cc1F	-0.32	0.528	-0.846	0.0224	-0.3	0.419	-0.35 (inactive)	-0.177	-0.709	1.09 (inactive)
CO[C@H]1COC(=O)CC=C[C@H](C)[C@H](OC)COC(=O)[C@@H](C)NC(=O)CC=C[C@@H]1C	-0.42	0.269	-0.642	0.0674	0.222	-0.66	-0.557 (inactive)	-0.283	-0.248	0.691 (inactive)
COC(=O)[C@H](C)NC(=O)CCC1CC(OC(=O)NCc2cccc3ccccc23)CC2(CCCC(COC(=O)NCc3ccccc3)O2)O1 (stereo not given in full)	0.217	0.2	-0.653	0.621	0.769	1.46	0.818 (inactive)	0.662	-0.845	2.64 (inactive)
CC(C)(C)N1C(=O)[C@H]2[C@@H]3C(=CC[C@H]2C1=O)C(=O)[C@H]1O[C@H]1[C@H]3O	-2.32	-3.02	-4.31	-3.19	-3.9	2.38	2.29 (inactive)	-0.787	-2.59	-3.43 (inactive)
CO[C@@H](C1CCCCC1)[C@@H](C)[C@H](OCc1cccc(Br)c1)[C@@H](C)CO	-2.34	-0.348	-2.22	-3.02	-4.04	-4.59	0.408 (inactive)	-1.11	-0.184	-1.21 (inactive)
CCOC(=O)[C@H](Cc1ccccc1)NC(=O)CCC1CC(OC(=O)NCc2ccc3c(c2)OCO3)CC2(CCCC(COC(=O)NCCCN3CCCC3=O)O2)O1 (stereo not given in full)	0.0325	0.484	-0.152	-0.59	-1.6	1.97	-0.654 (inactive)	0.517	0.547	0.529 (inactive)
COc1ccc(COC(=O)NN=C2C[C@@H](O)[C@@H](O)[C@@H]3[C@@H]4C(=O)N(C[C@@H]5CCCO5)C(=O)[C@@H]4CC[C@H]23)cc1	0.0369	-0.0792	-0.592	0.634	-0.107	-0.402	-1.22 (inactive)	-0.148	-1.02	-0.0101 (inactive)
CO[C@H]1COC(=O)[C@H](C)COC(=O)[C@@H](OCc2ccccc2)C=C[C@@H]1C	0.644	0.0582	0.392	0.493	-0.584	0.919	0.308 (inactive)	-0.177	1.26	-0.0266 (inactive)
COc1ccc(COC(=O)NN=C2C[C@@H](O)[C@@H](O)[C@@H]3[C@@H]4C(=O)N(Cc5ccccc5)C(=O)[C@@H]4CC[C@@H]23)cc1	-0.178	-0.641	-0.13	0.458	1.61	0.335	-0.289 (inactive)	0.76	-1.46	0.399 (inactive)
C=CCOCC1CN2[C@@H](CC[C@@H](C)[C@@H]2c2ccc(Br)cc2)C(=O)O1 (stereo not given in full)	0.124	0.312	0.289	-0.268	-0.0306	0.506	-0.809 (inactive)	-0.207	0.672	0.743 (inactive)
O=C1[C@H]2CCn3c(=O)n(Cc4cc5c(cc4Cl)OCO5)c(=O)n3[C@H]2[C@H](O)[C@@H]2O[C@H]12	0.173	-0.124	-0.0111	-1.72	-0.518	0.039	-0.275 (inactive)	0.177	-0.744	-0.963 (inactive)

SMILES	z-score [1]	z-score [2]	z-score [3]	z-score [4]	z-score [5]	z-score [6]	z-score [7]	z-score [8]	z-score [9]	z-score [10]
C[C@H]1CC[C@@H](C(=O)O)N[C@@H]1c1ccc(C#Cc2ccccc2)cc1	-2.1	0.196	-2.28	-3.57	-3.49	-3.46	-0.272 (inactive)	-0.92	-1.59	-0.522 (inactive)
CC[C@@H](c1ccccc1)n1c(=O)n2n(c1=O)[C@H]1[C@H](O)[C@@H]3O[C@@H]3C(=NOCc3ccccc3)[C@H]1CC2	-2.83	0.229	-3.76	-3.1	-3.84	0.517	-0.327 (inactive)	-1.05	-1.68	-2.54 (inactive)
CC#CCOCCC=C1c2ccccc2[C@@H](OC)[C@@H]1C	0.0337	0.182	0.788	-2.36	-0.234	-0.19	-0.669 (inactive)	-0.773	-0.831	0.349 (inactive)
C#CCCCON=C1C[C@@H](O)[C@@H](O)[C@@H]2[C@@H]3C(=O)N(C[C@@H]4CCCO4)C(=O)[C@@H]3CC[C@@H]12	0.137	1.22	-0.396	0.476	-0.0761	-0.444	0.27 (inactive)	-0.193	-0.485	0.0354 (inactive)
CCc1cc2c(nc1CC)CCN(CCC(C)=NO[C@@H]1O[C@H](COC(C)=O)[C@@H](OC(C)=O)[C@H](OC(C)=O)[C@H]1OC(C)=O)C2	-0.984	0.776	-0.536	-2.58	-1.14	1.7	-0.325 (inactive)	-0.0793	0.0201	-0.223 (inactive)
CC(=O)OC[C@H]1O[C@H](CCON=C(C)CCN2CCCc3nc(C)c(C)cc32)C=C[C@@H]1OC(C)=O	0.235	-0.9	-0.667	-1.85	-1.27	-0.689	-0.805 (inactive)	1.03	-0.033	-0.221 (inactive)
CC(CCN1CCCc2nc(C)c(C)cc21)=NOC[C@@H](O)COCc1ccco1	0.604	0.827	-0.496	-1.31	-0.441	-1.46	-0.126 (inactive)	0.0583	-0.0723	0.287 (inactive)
C[C@@H]1CC[C@H]2C(=O)N3[C@@H](CC[C@@H](C)[C@@H]3c3ccc(Br)cc3)C(=O)N2[C@H]1c1ccc(Br)cc1	-0.569	-0.42	-0.0355	-2.69	-2.57	1.65	-0.76 (inactive)	-0.22	1.41	0.632 (inactive)
COC(=O)CC=C[C@@H](C)[C@@H](C=NOC[C@@H](O)COCc1ccco1)NS(=O)(=O)c1ccc(C)cc1	-0.393	-0.295	0.3	-0.833	-0.623	-1.23	0.0134 (inactive)	-0.655	-0.436	-0.44 (inactive)
CCc1cc2c(nc1CC)CCN(CCC(C)=NOC(C)CN1CCCCc3nc(C)c(C)cc31)C2 (stereo not given)	0.115	0.97	0.101	-2.89	-0.51	6.12	-1.02 (inactive)	-0.39	-0.104	0.639 (inactive)
O=C(NN=C1C[C@@H](O)[C@@H](O)[C@@H]2[C@@H]3C(=O)N(c4ccc(F)cc4F)C(=O)[C@@H]3CC[C@H]12)OCc1ccccc1	-0.299	-0.198	-1.39	-0.46	0.707	0.344	0.533 (inactive)	0.0563	-0.741	1.88 (inactive)
CCOC(=O)[C@H](Cc1ccccc1)NC(=O)CCC1CC(OC(=O)NCCc2ccc(F)cc2)CC2(CCCC(COC(=O)NCCOc3ccccc3)O2)O1 (stereo not given in full)	0.613	-0.156	0.141	-0.565	-1.25	1.71	0.508 (inactive)	-0.218	-0.123	0.264 (inactive)
C[C@H]1C=CCC(=O)OC[C@H](C)C(=O)N2CCC[C@H]2C(=O)OC1	-0.531	-1.21	-0.51	0.391	0.0245	0.291	-0.696 (inactive)	-0.148	-0.828	0.283 (inactive)
CCN1C(=O)[C@H]2[C@H]3[C@H](O)[C@H](O)CC(=NOC[C@@H](O)COCc4ccco4)[C@H]3CC[C@H]2C1=O	-0.199	0.47	-0.0911	0.133	-0.229	-0.326	-0.128 (inactive)	0.545	0.905	-0.45 (inactive)
CON=C(C)CCN1CCCCc2nc(C)c(C)cc21	1.03	-0.269	0.564	-0.254	0.371	-0.955	-1.41 (inactive)	-0.174	0.289	-0.0601 (inactive)
CCN1C(=O)[C@H]2[C@H]3[C@H](O)[C@H](O)CC(=NOCC=C(C)CCC=C(C)C)[C@@H]3CC[C@H]2C1=O	-0.0234	0.28	-0.196	-0.701	0.203	-0.731	-1.56 (inactive)	-0.321	0.355	0.298 (inactive)
